# Assay outcomes: PubChem BioAssay, several laboratories
# TWEAK-Fn14 inh – TWEAK-Fn14 signaling inhibition | inhibition, % at 10 µM | TWEAK-stimulated Fn14 reporter cells, luciferase luminescence, 8 h | 2% of 360,000 active; in the data active = inhibition above about 50%
# PAX8 reporter – inhibitors of PAX8 transcriptional activity in RMG-I cells. inhibition, % at 12.6 µM. 1.2% of 360,000 active. RMG-I TPO-luciferase reporter, SteadyGlo, 24 h;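 active = mean replicate inhibition at least 60% with every replicate also reaching 60%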;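 also: luciferase light reporting Pax8 driven TPO promoter activity; plate controls were median of neutral control wells for no effect and mitoxantrone controls for full effect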
# EWS-Fli block – inhibitors of EWS/Fli oncoprotein transcriptional activity. A673 NR0B1-luciferase reporter, viability-normalised. inhibition, % at 12.6 µM. 0.67% of 350,000 active. AID 651661;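 active = mean inhibition of at least 50% after viability correction, with every replicate also passing that limit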;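 also: firefly luciferase signal divided by Alamar Blue viability fluorescence both relative to DMSO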
# TROY NFkB inh – TROY signaling inhibition. Q293 LMP1-TROYcd NF-kB luciferase reporter, 4 h. inhibition, % at 10 µM. 0.98% of 360,000 active. AID 1347056;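 active = compounds whose plate-normalised and pattern-corrected inhibition of the luciferase reporter signal at the single screening dose is 50% or more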
# LGR2 inh – Drosophila LGR2 receptor signaling inhibition; inhibition, % at 9.99 µM; 0.35% of 380,000 active; HEK293 LGR2, CRE-luciferase, bursicon-stimulated, 4 h;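 active = drop in luminescence signal, shown as inhibition above about 50% in the replicate tests, limit read from the data, passing the limit was not always enough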;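 also: agonist challenge used bursicon conditioned medium at about half maximal strength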
# LMP1 NFkB inh – reduces LMP1-driven NF-kappaB luciferase signal | LMP1-induced NF-kappaB luciferase reporter cells, luminescence | inhibition, % at 12.5 µM | 0.69% of 350,000 active; in the data active = inhibition above about 41%;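 also: 0% = neutral control wells and 100% = reference inhibitor control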
# * marks the source's active call; other numbers are inactive results; ? = inconclusive; / = no result shown. Shown are actives, neighbours in structure and some others; about 3.2% of the full set was active somewhere.
SMILES,TWEAK-Fn14 inh,PAX8 reporter,EWS-Fli block,TROY NFkB inh,LGR2 inh,LMP1 NFkB inh
CCc1ccc(N=C2NC(=O)/C(=C/c3cc(OC)c(O)c(OC)c3)S2)cc1,19,3,3,20,10,0
COc1cccc(-c2ccc3c(c2)[C@H]2[C@H](CCN2C(=O)c2ccccc2F)[C@H](CO)N3C)c1,/,85*,0,/,?,/
CC(=O)N(C)C[C@@H]1Oc2ncc(-c3ccc(C(=O)N(C)C)cc3)cc2C(=O)N([C@H](C)CO)C[C@H]1C,/,-1,-14,/,13,/
CCNc1nc(NCC)n2c(SC(C(=O)Nc3cc(Cl)cc(Cl)c3)c3ccccc3)nnc2n1 (stereo not drawn),67*,-43,/,47,2,-20
O=C(O/N=C\c1ccc(N2CCCCC2)c([N+](=O)[O-])c1)c1c(F)cccc1F,78*,/,/,/,/,2
O=C(C[C@H]1C[C@H]2c3cc(NC(=O)c4ccc5c(c4)OCO5)ccc3O[C@H]2[C@H](CO)O1)NCc1cccnc1,/,7,-23,/,15,/
Cc1ccc(OCC(=O)NNC(=S)NC(=O)C2CCCCC2)c(C)c1,-3,/,/,36,/,45*
O=C(Nc1ccc2nc3n(c(=O)c2c1)CCCCC3)c1cc([N+](=O)[O-])ccc1F,97*,90*,/,85*,?,-5
COCC#Cc1cnc2c(c1)C(=O)N([C@H](C)CO)C[C@H](C)[C@@H](CN(C)C(=O)Nc1ccccc1F)O2,/,/,-6,/,12,/
O=C(CSc1ccc(-c2ccccn2)nn1)c1ccccc1,-16,-85,-69,-28,-36,-9
CCc1ccc2[nH]c(=O)c(CN(CCCN3CCOCC3)C(=O)Nc3ccccc3)cc2c1,18,/,/,62*,/,9
CCOC(=O)c1c(SC)n(-c2ccccc2)c(=S)n(-c2ccccc2)c1=O,16,4,19,2,2,-10
Cc1ccc2nc(-c3cc(N)cc(N)c3)oc2c1,62*,-2,/,60*,/,14
O=C(Nc1cnc2sccn2c1=O)c1ccc(Cl)cc1Cl,56*,/,/,-18,25,-2
O=[N+]([O-])c1cccc(-c2nc(-c3ccccc3)c(-c3cccs3)[nH]2)c1,12,/,/,10,2,-2
COc1cccc(/C=C2\CCc3ccccc3C2=O)c1,61*,-32,31,25,36,-15
O=C(O)c1cccc(NC(=S)N/N=C/c2ccccn2)c1,-43,32,19,-41,72*,38
C[C@@H]1CCCCO[C@@H](CN(C)Cc2ccc3c(c2)OCO3)[C@H](C)CN([C@H](C)CO)C(=O)c2cc(NC(=O)Nc3cccc4ccccc34)ccc2O1,/,37,71*,/,3,/
COc1cccc(/C=N/Nc2nc3ccccc3[nH]2)c1OC,-20,-146,-124,18,/,-20
C=C(C)COc1ccc(-c2[nH]ncc2-c2ccccc2)c(O)c1,2,/,/,7,/,1
Cc1nc(-c2ccc(NC(=O)c3ccco3)cc2)cs1,97*,88*,84*,50*,93*,64*
CC(=O)Nc1ccc(NC(=O)CSc2nnc(-c3ccc4c(c3)OCO4)o2)cc1,-23,-30,-52,5,3,-5
O=C(C[C@H]1C=C[C@H](NC(=O)c2cccnc2)[C@H](CO)O1)NCc1ccncn1,/,/,-8,/,1,/
COC(=O)C(CC#Cc1ccc2c(c1)[C@]1(C(=O)N2)[C@H](C(=O)NC[C@H](O)c2ccccc2)[C@H]2C(=O)O[C@H](c3ccccc3)[C@H](c3ccccc3)N2[C@@H]1c1ccccc1OCCO)C(=O)OC,/,101*,71*,/,/,/
CC(C)(C)c1cc[n+](C2=C([O-])c3ccccc3C(=O)/C2=N\S(=O)(=O)c2ccccc2)cc1,80*,16,3,60*,3,/
SMILES,TWEAK-Fn14 inh,PAX8 reporter,EWS-Fli block,TROY NFkB inh,LGR2 inh,LMP1 NFkB inh
COc1ccc(C2NC3=C(CCC3)C3(C#N)C(OC)(OC)N=C(N)C23C#N)cc1 (stereo not drawn),96*,/,/,54*,/,62*
C[C@@H]1CN([C@@H](C)CO)C(=O)c2cc(-c3ccccc3F)cnc2O[C@@H]1CN(C)C(=O)C1CCC1,/,/,-8,/,-1,/
Cc1nc2c(ccc3nc(NC(=O)C(c4ccccc4)c4ccccc4)sc32)s1,75*,15,12,30,-23,3
N=c1cc(C2(O)CCCCC2)n2c(nc3ccccc32)s1,64*,-42,/,27,/,6
COc1ccc(Nc2nc(N3CCCC3)c3ccccc3n2)cc1,6,/,/,46,/,25
Cc1cc(C(=O)N/N=C/c2ccc([N+](=O)[O-])cc2)c2ccccc2n1,9,21,51*,29,15,7
CC(=O)N(C)C[C@H]1Oc2ncc(C3=CCCC3)cc2C(=O)N([C@H](C)CO)C[C@H]1C,/,/,-6,/,12,/
CCCCCCc1cc2cc(S(=O)(=O)c3ccc(C)cc3)c(=O)oc2cc1O,1,13,12,51*,3,3
CCOc1ccc(S(=O)(=O)NCCSCc2ccco2)cc1,11,/,-2,0,1,0
C[C@H]1CCCCO[C@H](CN(C)C(=O)Cc2ccccc2)[C@@H](C)CN([C@@H](C)CO)C(=O)c2cc(NC(=O)CCCN(C)C)ccc2O1,/,-21,-8,/,13,/
O=S(=O)(c1ccccc1F)N1CC[C@@H]2[C@@H](CO)Nc3ccc(C4=CCCCC4)cc3[C@@H]21,/,83*,-8,/,-17,/
C[C@@H]1CN([C@@H](C)CO)C(=O)c2cc(NS(=O)(=O)c3cccs3)ccc2O[C@@H]1CN(C)S(=O)(=O)c1cccs1,/,0,-3,/,-16,/
COc1ccc(Oc2cn[nH]c2-c2ccc(O)cc2O)cc1,13,/,/,/,/,4
Fc1ccc2nc(Nc3nc4cc5c(cc4s3)OCCO5)sc2c1,45,-194,/,62*,-52,-34
O=C(Nc1nnc(Cc2c[nH]c3ccccc23)s1)c1ccc(Cl)cc1Cl,65*,23,1,-4,/,-4
COc1ccc(/C=N/NC(=O)c2ccc(Cn3cc([N+](=O)[O-])cn3)o2)c(OC)c1C,-21,/,/,30,/,-2
O=C(O)c1cccc(NC2=C(Cl)C(=O)c3ccccc3C2=O)c1,60*,-23,6,9,10,2
